Test results reported in PubChem BioAssay.
The source made the active and inactive calls. Unless noted, how the calls were made is not given here.

Assays:
[1] = compound effects on lung adenocarcinoma cell viability – A549, calcein-AM fluorescence, 48 h, basal, profiling panel (AID 1162); settings: higher = more signal; further: test concentration not given here
[2] = compound effects on differentiated 3T3-L1 adipocyte viability – cell-based, 3T3-L1 adipocytes, calcein-AM fluorescence, 48 h, basal, profiling panel (AID 1163); settings: 3T3-L1 adipocytes viability, higher = more signal; further: test concentration not given here
[3] = compound effects on hepatocellular carcinoma cell viability – HepG2, calcein-AM fluorescence, 48 h, basal, profiling panel (AID 1164); settings: higher = more signal; further: test concentration not given here
[4] = compound effects on multiple myeloma cell viability – MM1S, calcein-AM fluorescence, 48 h, basal, profiling panel (AID 1165); settings: higher = more signal;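 further: viability of MM1S multiple myeloma cells under basal unstimulated conditions; test concentration not given here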
[5] = calcein-AM signal in unstimulated myeloma cells – cell-based, calcein-AM fluorescence, 48 h, PK04 Diversity Set, profiling panel (AID 1166); settings: RPMI8226 myeloma viability, higher = more signal;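 further: cells grown under basal conditions without added stimulus; test concentration not given here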
[6] = JC-1 mitochondrial signal, unstimulated HepG2 cells – cell-based, JC-1 fluorescence, 24 h, 100 nL compound, profiling panel (AID 1167); settings: HepG2 mitochondrial potential, higher = more signal; further: test concentration not given here
[7] = JC-1 mitochondrial signal, unstimulated adipocytes – cell-based, JC-1 fluorescence, 3T3-L1 adipocytes, 24 h, 100 nL compound, profiling panel (AID 1168); settings: JC-1 mitochondrial fluorescence, higher = more signal, called active from +8 up or from −8 down; further: test concentration not given here
[8] = JC-1 mitochondrial signal, unstimulated myeloma cells – cell-based, JC-1 fluorescence, RPMI8226, 24 h, 100 nL compound, profiling panel (AID 1169); settings: JC-1 mitochondrial potential fluorescence, higher = more signal; further: test concentration not given here
[9] = JC-1 mitochondrial signal, unstimulated MM1S myeloma – cell-based, JC-1 fluorescence, 24 h, 100 nL compound, profiling panel (AID 1170); settings: MM1S mitochondrial potential, higher = more signal; further: test concentration not given here
[10] = resazurin metabolic signal in A549 cells – cell-based, resazurin fluorescence, 24 h, PK04 Diversity Set, profiling panel (AID 1171); settings: A549 viability, higher = more signal, called active from +8 up or from −8 down; further: test concentration not given here
[11] = resazurin metabolic signal in HepG2 cells – cell-based, resazurin fluorescence, 24 h, PK04 Diversity Set, profiling panel (AID 1172); settings: HepG2 viability, higher = more signal; further: test concentration not given here
[12] = budding yeast growth changes without added modifier – OD600, strain BY4716, 24 h, basal condition, primary screen (AID 1173); settings: S. cerevisiae BY4716 growth, OD600, 24 h; higher = more signal, called active from +8 up or from −8 down
[13] = viability profiling in MM1S myeloma cells – cell-based, resazurin fluorescence, basal, 24 h, PK04 Diversity Set, profiling panel (AID 1174); settings: higher = more signal, called active from +8 up or from −8 down; further: test concentration not given here
[14] = biological target: Dihydroorotate dehydrogenase (quinone), mitochondrial (Plasmodium falciparum (isolate 3D7)) (UniProt Q08210); assay: inhibition of P. falciparum DHODH – biochemical, C-terminal His tag, absorbance 600 nm, primary screen (AID 1175); settings: PfDHODH enzyme, DCIP absorbance 600 nm; higher = more signal, called active from +8 up or from −8 down;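 further: recombinant parasite enzyme with a five histidine tag at its C terminus; test concentration not given here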
Chain of Dihydroorotate dehydrogenase (quinone), mitochondrial (Plasmodium falciparum (isolate 3D7)) (Q08210 whole entry, looked up): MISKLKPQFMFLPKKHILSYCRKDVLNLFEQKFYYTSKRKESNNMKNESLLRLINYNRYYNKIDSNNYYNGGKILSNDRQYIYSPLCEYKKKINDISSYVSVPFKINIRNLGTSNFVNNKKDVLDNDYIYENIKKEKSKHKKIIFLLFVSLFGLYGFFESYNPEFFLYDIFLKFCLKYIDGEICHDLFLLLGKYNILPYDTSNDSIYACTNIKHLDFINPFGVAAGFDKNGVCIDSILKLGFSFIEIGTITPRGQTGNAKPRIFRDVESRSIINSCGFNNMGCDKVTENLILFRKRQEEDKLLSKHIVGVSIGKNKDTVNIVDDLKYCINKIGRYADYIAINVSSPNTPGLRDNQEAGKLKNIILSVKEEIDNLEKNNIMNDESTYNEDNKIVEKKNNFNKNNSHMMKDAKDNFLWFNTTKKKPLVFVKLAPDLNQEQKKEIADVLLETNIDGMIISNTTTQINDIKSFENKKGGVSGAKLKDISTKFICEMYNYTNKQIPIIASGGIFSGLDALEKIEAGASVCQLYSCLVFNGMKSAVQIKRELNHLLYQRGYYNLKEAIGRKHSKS

[15] = inhibition of PAO1 biofilm formation – strain PAO1, LB-PBS medium, absorbance 600 nm, primary screen (AID 1176); further: test concentration not given here; settings: P. aeruginosa PAO1 growth/biofilm, A600, 12 h; higher = more signal
[16] = growth modulation of vineyard yeast isolate – strain RM11-1a, OD600, basal, 24 h, primary screen (AID 1177);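 further: cultures grown under basal conditions with no added stressor; test concentration not given here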; settings: S. cerevisiae RM11-1a growth, OD600, 24 h; higher = more signal, called active from +8 up or from −8 down
[17] = growth of efflux-deficient E. coli DRC39 – strain DRC39, OD650, 24 h, E. coli filamentation inducers, primary screen (AID 1178);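 further: growth measured as culture turbidity by optical density at 650 nm; test concentration not given here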; settings: E. coli DRC39 acrAB, higher = more signal, called active from +8 up or from −8 down
[18] = growth of efflux-deficient E. coli DRC39 – strain DRC39, OD650, 48 h, E. coli filamentation inducers, primary screen (AID 1179);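 further: screen aims at cell division blockers that make cells filament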; settings: E. coli DRC39 delta-acrAB growth, higher = more signal, called active from +8 up or from −8 down
[19] = viability profiling in RPMI8226 myeloma cells – cell-based, resazurin fluorescence, basal, 24 h, PK04 Diversity Set, profiling panel (AID 1180); settings: higher = more signal;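 further: RPMI8826 multiple myeloma cell line at 5000 cells per well; test concentration not given here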
[20] = biological target: E3 ubiquitin-protein ligase XIAP (Homo sapiens) (UniProt P98170); assay: small molecules binding XIAP protein – biophysical, small-molecule microarray, fluorescence 635 nm, primary screen (AID 1181); settings: higher = more signal;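 further: score merges 667 nm emission and signal to noise over triplicate slides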
Chain of E3 ubiquitin-protein ligase XIAP (Homo sapiens) (P98170 whole entry, looked up): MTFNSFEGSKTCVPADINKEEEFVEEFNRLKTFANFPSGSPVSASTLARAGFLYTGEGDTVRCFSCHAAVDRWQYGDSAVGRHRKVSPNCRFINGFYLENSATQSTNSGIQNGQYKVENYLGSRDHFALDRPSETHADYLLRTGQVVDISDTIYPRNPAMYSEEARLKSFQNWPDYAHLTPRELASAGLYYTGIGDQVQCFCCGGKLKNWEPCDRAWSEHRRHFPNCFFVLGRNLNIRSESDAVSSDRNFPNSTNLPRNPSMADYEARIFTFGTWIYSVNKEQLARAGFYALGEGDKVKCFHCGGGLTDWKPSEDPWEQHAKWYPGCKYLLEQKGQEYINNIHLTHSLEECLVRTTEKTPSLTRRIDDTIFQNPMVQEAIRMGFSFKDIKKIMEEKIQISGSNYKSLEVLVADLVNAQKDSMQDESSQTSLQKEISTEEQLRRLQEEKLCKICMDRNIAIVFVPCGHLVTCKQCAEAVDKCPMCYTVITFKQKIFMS

| Structure (SMILES) | z-score [1] | z-score [2] | z-score [3] | z-score [4] | z-score [5] | z-score [6] | z-score [7] | z-score [8] | z-score [9] | z-score [10] | z-score [11] | z-score [12] | z-score [13] | composite z-score [14] | z-score [15] | z-score [16] | z-score [17] | z-score [18] | z-score [19] | composite z-score [20] |
| --- | --- | --- | --- | --- | --- | --- | --- | --- | --- | --- | --- | --- | --- | --- | --- | --- | --- | --- | --- | --- |
| COC(=O)[C@@]1(Cc2ccccc2)N=C(c2ccc(OCCCO)cc2)O[C@H]1c1ccccc1CN=[N+]=[N-] | -2.95 | -0.565 | -5.45 | -3.55 | -3.96 | -2.16 | 1.22 (inactive) | -1.13 | -2.9 | -5.77 (inactive) | -4.1 | 1.24 (inactive) | -7.62 (inactive) | 0.468 (inactive) | 2.45 (inactive) | 2.85 (inactive) | 0.876 (inactive) | 0.93 (inactive) | -6.42 | 0.0549 |
| C[N+](C)(C)CCCC[C@@H]1NC(=O)[C@@H]2C[C@H](C(=O)NCc3ccc(F)cc3)[C@H](c3ccc(O)cc3)N2C1=O | 0.993 | -0.335 | 0.698 | 0.481 | -0.114 | 1.62 | -0.41 (inactive) | -0.0248 | -0.524 | -0.0894 (inactive) | -0.348 | 0.628 (inactive) | 0.0125 (inactive) | 0.0528 (inactive) | 0.683 (inactive) | 0.506 (inactive) | 0.426 (inactive) | 0.577 (inactive) | 0.276 | 0.0223 |
| C=CCC(OC(C)=O)[C@@H]1[C@@H](N(Cc2cccc3ccccc23)C(=O)Cc2ccc(OC)cc2)c2cc(OCCCO)ccc2N1C(=O)Cc1ccc2ccccc2c1 (stereo not given in full) | -0.105 | 0.759 | -0.472 | 0.0986 | -1.36 | 3 | -0.199 (inactive) | -0.226 | 0.0724 | 0.719 (inactive) | 0.687 | 0.428 (inactive) | 0.504 (inactive) | -0.717 (inactive) | -0.853 (inactive) | -0.372 (inactive) | 0.685 (inactive) | 0.248 (inactive) | 0.4 | 0.141 |
| CCCCN1CC=CC23O[C@@H]4/C=C\CCCOC(=O)C4[C@H]2C(=O)N(C(CO)C(C)C)[C@@H]3C1=O (stereo not given in full) | 0.374 | 0.265 | -0.0249 | 0.201 | 0.463 | -0.945 | -0.525 (inactive) | -0.4 | -0.608 | -0.61 (inactive) | -0.101 | 0.259 (inactive) | -0.289 (inactive) | -1.4 (inactive) | -0.0432 (inactive) | -0.427 (inactive) | 0.116 (inactive) | -0.091 (inactive) | -0.235 | -0.0393 |
| C=CCC(OC(C)=O)[C@@H]1[C@@H](N(Cc2cccc3ccccc23)C(=O)c2ccc(-c3ccccc3)cc2)c2cc(OCCCO)ccc2N1C(=O)Cc1ccc2ccccc2c1 (stereo not given in full) | -0.217 | 0.153 | 0.581 | -1.54 | -0.729 | 1.9 | -0.407 (inactive) | -0.342 | 0.164 | 0.706 (inactive) | 0.236 | 0.716 (inactive) | 0.331 (inactive) | -0.0628 (inactive) | 0.444 (inactive) | -0.368 (inactive) | -0.416 (inactive) | -0.236 (inactive) | 0.193 | -0.179 |
| COc1cc(CO)cc(I)c1O[C@H]1C=C(C(=O)NCCO)C[C@@H]2O[C@H]12 | -0.42 | 0.254 | -0.697 | 0.264 | -3.2 | -0.873 | -0.389 (inactive) | -0.443 | -0.52 | -1.41 (inactive) | -0.876 | -11.2 (active) | -0.0563 (inactive) | -1.32 (inactive) | -0.0339 (inactive) | 1.69 (inactive) | -0.364 (inactive) | -0.475 (inactive) | -0.408 | 0.305 |
| CN1C(=O)C2C(C1=O)C1C=C(c3ccc(CO)cc3)C2C(C2CC2)N1C (stereo not given) | 0.632 | 1.29 | -0.799 | 0.535 | -0.594 | 0.399 | -0.768 (inactive) | 0.178 | -0.0509 | -0.694 (inactive) | -0.849 | 0.385 (inactive) | -0.485 (inactive) | 0.918 (inactive) | -0.305 (inactive) | 0.358 (inactive) | -0.453 (inactive) | -0.335 (inactive) | -0.772 | -0.0611 |
| COc1ccc([Si](C)(C)[C@@H]2[C@@H](CC(=O)N3CCC[C@H]3CO)O[C@]3(C(=O)N(Cc4cccc(N5CCCCC5=O)c4)c4ccccc43)[C@H]2C)cc1 | -0.158 | 0.403 | -1.35 | -2.81 | -4.25 | -2.13 | -0.191 (inactive) | -1.12 | -1.47 | -1.6 (inactive) | -1.26 | -0.51 (inactive) | -2 (inactive) | -0.877 (inactive) | 0.319 (inactive) | 0.625 (inactive) | 0.894 (inactive) | 0.6 (inactive) | -2.68 | 0.0167 |
